Results filed as inconclusive are left out. Active and inactive are the calls of the source. Unless noted, calls follow the shape of the dose curve; as a rule, active = well fitted curve in the direction sought with a large enough effect; inconclusive = small, poorly fitted or top-dose-only effect, or another doubt; inactive = no such curve, though single readings can be large; an effect the other way counts as inactive or inconclusive.

Assay [1] is described as follows: High Content Imaging Cell-Based qHTS for Inhibitors of the mTORC1 Signaling Pathway in MEF (Tsc2-/-, p53-/-) Cells (AID 2666).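 Also: percent of cells scored positive for phospho-rpS6 Ser235/236 immunostaining by imaging.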 Also: potency is read from the fitted curve at half-maximal effect. The essentials: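 Cells were plated, dosed with compound after 24 hrs, and incubated another 24 hrs at 37 degree Celsius. Fixed cells were immunostained for phospho-rpS6 Ser235/236 and counterstained, and the normalized signal was scored as % active cells against rapamycin and DMSO controls.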
For orientation: In qHTS, concentration-response curves come from the screen itself.

The nature of assay [2]: High Content Imaging Cell-Based qHTS for Inhibitors of the mTORC1 Signaling Pathway in MEF Cells (AID 2667).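 Also: Tsc2-/- p53-/- MEFs stably re-expressing wild-type Tsc2 exposed 24 h; series mostly up to about 38 µM.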 A digest of the protocol:
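Immunofluorescence for rpS6 phosphorylation in MEFs of Tsc2-/-, p53-/- background rescued with WT Tsc2. Compound exposure lasted 24 hrs. Inhibition was scored against rapamycin-treated control wells.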

Assay [3] can be described thus: Cytometry Cell-Based qHTS for Inhibitors of the mTORC1 Signaling Pathway in MEF cells (AID 2668). Also: potency is read from the fitted curve at half-maximal effect. The essentials: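 Tsc2-/-, p53-/- MEFs re-expressing WT Tsc2; cpd 24 hrs, 37 degree Celsius; PFA fix, Alexa-488 p-rpS6 (Ser235/236) Ab 2 hrs RT, PI counterstain; Acumen 488nm scan; p-S6/PI ratio → % positive cells; PI count = viability.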
In assay [4] the target is Ubiquitin carboxyl-terminal hydrolase 2 (Homo sapiens) (UniProt O75604). As to the kind of experiment: qHTS Validation Assay for Inhibitors of Ubiquitin-specific Protease USP2a Using CHOP2 as the Reporter (AID 463106). A digest of the protocol:
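10nM USP2 core + cpd, 30min RT; add 25nM Ub-CHOP2/25nM substrate; 60min RT; FI 485/531nm. Buffer Tris pH 8.0, CaCl2, BME, CHAPS. Norm. to NEM = 100% inhibition; time-zero read flags fluorescent artifacts.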

Assay [5] addresses DNA polymerase III PolC-type (Bacillus subtilis (strain 168)) (UniProt P13267). As to the kind of experiment: qHTS Validation Assay for the Inhibitors of DNA Replication in Gram-Positive Bacteria (AID 485295).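 Also: reconstituted holoenzyme with PolC plus beta clamp SSB and primase; PicoGreen fluorescence of double-stranded DNA made on primed circular M13 template; series mostly up to about 57 µM.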 The essentials: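 First, compound is mixed with the reconstituted replication complex and held at room temperature. Next, circular single-stranded M13Gori with nucleotides starts synthesis. Finally, PicoGreen in EDTA halts the reaction and stains double-stranded product for fluorescence reading.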

The target in assay [6] is Tumor susceptibility gene 101 protein (Homo sapiens) (UniProt Q99816). Briefly: qHTS Validation Assay for Iinhibitors of HIV-1 Budding by Blocking the Interaction of PTAP/TSG101 (AID 485342; calls by dose curve). A digest of the protocol: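 Binding of a FITC-tagged PTAP-motif peptide (50 nM) to the Tsg101 binding domain (10 uM) is monitored by fluorescence polarization. Compounds are pin-delivered before peptide addition, and incubation runs 20 min at room temperature.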

Assay [7] can be described thus: qHTS Validation Assay to Find Inhibitors of Chronic Active B-Cell Receptor Signaling (AID 485345; active = well fitted curve in the direction sought with a large enough effect in the main read-out, with a control signal flat, not every such curve was filed as active). A digest of the protocol: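 Read-out: ratio of filter-corrected green (IkappaBalpha fusion) to red (native) luciferase signal in doxycycline-induced TMD8 cells after 4 h at 37C. Titration spanned 46 uM–3 nM; Data were normalised to basal cells and 10 uM MG-132 wells.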

Assay [8] concerns the target Beta-2 adrenergic receptor (Homo sapiens) (UniProt P07550). Briefly: qHTS validation assay of beta-arrestin-biased ligands of beta2-adrenergic receptor (AID 485366). The essentials:
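Values derive from curve-fitted %Activity of a luminescent beta-arrestin recruitment reporter; compounds tested up to 46 microM on Tango cells for 18 hr at 37 degrees C, 5% CO2.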

For assay [9], the target named is Thioredoxin reductase 1, cytoplasmic (Rattus norvegicus) (UniProt O89049). Briefly: qHTS Assay for Substrates of Mammalian Selenoprotein Thioredoxin Reductase 1 (TrxR1) (AID 488772).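 Also: NADPH fluorescence in the first read after selenite addition and not the 8 min delta; series mostly up to about 57 µM; a drop in NADPH fluorescence below the no-compound background marks a TrxR1 substrate.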 The essentials:
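Quantitative HTS in Tris-HCl buffer at pH 7.5 with EDTA and Tween-20, using rat TrxR1, 400 uM NADPH and 400 uM selenite (final). A fall in initial NADPH fluorescence relative to background marked substrate behaviour.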

The target of assay [10] is Flap endonuclease 1 (Homo sapiens) (UniProt P39748). Briefly: qHTS Validation Assay for the Inhibitors of Human Flap endonuclease 1 (FEN1) (AID 488816). A digest of the protocol:
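Readings taken at 0 and 15 min after starting the reaction with 50 nM (final) substrate supplied the signal. Compounds had first sat with 10 nM FEN1 reagent for 15 min at room temperature. Values come from Hill-equation concentration-response fits.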

Assay [11] concerns the target Chromobox protein homolog 1 (Homo sapiens) (UniProt P83916). As to the kind of experiment: qHTS Validation Assay for Inhibitors of HP1-beta Chromodomain Interactions with Methylated Histone Tails (AID 488953). Also: nearly all actives have a fitted effect of over 50% in size. Also: potency is read from the fitted curve at half-maximal effect. A digest of the protocol: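 50 nM HP1-beta + 50 nM biotin-H3(1-18)K9me3, PBS pH 7.4, 0.01% Tween-20, 30 min RT; compound added, 30 min RT; AlphaScreen beads 10 ug/mL final, 30 min dark; luminescence read.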

In assay [12] the target is Methanococcus maripaludis chaperonin (MmCpn) (UniProt Q6LX38). As to the kind of experiment: High-Throughput Screening for Modulators of Cytosolic Chaperonin Activity: MmCpn Primary Screen (AID 488978).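 Also: 50 nM MmCpn enzyme hydrolysing 30 µM ATP at 37 °C.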 The essentials:
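Steps: chaperonin 50 nM final; add compound, 5 min RT; start with ATP, 30 uM final; hold 10 min at 37C; add ADP Transcreener HTRF reagent, 5 min; read ex 320, em 590 and 665 nm.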

Assay [13] can be described thus: Validation screen for small molecules that induce DNA re-replication in MCF 10A normal breast cells (AID 463097). Also: nearly all actives have a fitted effect of over 60% in size. Also: potency is read from the fitted curve at half-maximal effect. A digest of the protocol: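 Image-based qHTS: normal breast cells are incubated with compound for 48 hr, stained with Hoechst, and scanned for total nuclear fluorescence. Compounds raising the fraction of nuclei with elevated DNA content count as re-replication inducers.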

Assay [14] in a line: Quantitative high throughput screen for delayed death inhibitors of the malarial parasite plastid, 96 hour incubation (AID 488745). Also: nearly all actives have a fitted effect of over 70% in size. Also: potency is read from the fitted curve at half-maximal effect. The essentials: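 Infected erythrocytes were added to compound in Albumax-supplemented RPMI 1640 at 0.1% parasitemia and 2% hematocrit (final), incubated 96 h at 37 C under 5% CO2, then luciferase reagent was added and luminescence measured.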

Assay [15] is described as follows: Quantitative high throughput screen for delayed death inhibitors of the malarial parasite plastid, 48 hour incubation (AID 488752). Also: nearly all actives have a fitted effect of over 65% in size. Also: potency is read from the fitted curve at half-maximal effect. A digest of the protocol: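 Readout is firefly luciferase luminescence from a reporter integrated into the parasite genome, with lower signal taken as inhibited growth. Infected red cells (0.1% parasitemia, 2% hematocrit final) are cultured with compound for one 48 h cycle at 37 C.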

For assay [16], the target named is Thioredoxin reductase 1, cytoplasmic (Rattus norvegicus) (UniProt O89049). As to the kind of experiment: qHTS Assay for Inhibitors of Mammalian Selenoprotein Thioredoxin Reductase 1 (TrxR1) (AID 488773).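 Also: drop in NADPH fluorescence over an 8 min run after selenite addition; series mostly up to about 57 µM; nearly all actives have a fitted effect of over 40% in size.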 The settings on record: Potency: inhibition. A digest of the protocol: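 Steps: enzyme (90 nM) plus NADPH (400 uM final), 5 min at ~22 deg C; compound added, 15 min; selenite (400 uM final) added; fluorescence followed for 8 min. Concentration-response curves derived from the normalized delta values.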

Assay [17] concerns the target M-phase phosphoprotein 8 (Homo sapiens) (UniProt Q99549). As to the kind of experiment: qHTS Validation Assay for Inhibitors for MPP8 Chromodomain Interactions with Methylated Histone Tails (AID 488949). Also: nearly all actives have a fitted effect of over 55% in size. Also: potency is read from the fitted curve at half-maximal effect. The essentials:
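50 nM MPP8 + 50 nM b-H3K9me3 peptide, PBS pH 7.4/0.01% Tween-20, 30 min RT; + cpd 30 min RT; + AlphaScreen donor/Ni-chelate acceptor beads 10 ug/mL final, 30 min dark; luminescence read.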

Assay [18] deals with ATP-dependent 6-phosphofructokinase (Trypanosoma brucei brucei) (UniProt O15648). Briefly: qHTS Validation Assay to Find Inhibitors of T. brucei phosphofructokinase (AID 485368). A digest of the protocol:
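Enzyme reaction in triethanolamine buffer pH 8.0 with 5 mM MgCl2, 0.01% Tween20 and 0.1% BSA; PFK 1.25 nM, F6P 0.5 mM, ATP 0.1 mM, 45 min RT. ADP quantified by ADP-Glo.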

Sequence of ATP-dependent 6-phosphofructokinase (Trypanosoma brucei brucei) (O15648 whole entry, looked up): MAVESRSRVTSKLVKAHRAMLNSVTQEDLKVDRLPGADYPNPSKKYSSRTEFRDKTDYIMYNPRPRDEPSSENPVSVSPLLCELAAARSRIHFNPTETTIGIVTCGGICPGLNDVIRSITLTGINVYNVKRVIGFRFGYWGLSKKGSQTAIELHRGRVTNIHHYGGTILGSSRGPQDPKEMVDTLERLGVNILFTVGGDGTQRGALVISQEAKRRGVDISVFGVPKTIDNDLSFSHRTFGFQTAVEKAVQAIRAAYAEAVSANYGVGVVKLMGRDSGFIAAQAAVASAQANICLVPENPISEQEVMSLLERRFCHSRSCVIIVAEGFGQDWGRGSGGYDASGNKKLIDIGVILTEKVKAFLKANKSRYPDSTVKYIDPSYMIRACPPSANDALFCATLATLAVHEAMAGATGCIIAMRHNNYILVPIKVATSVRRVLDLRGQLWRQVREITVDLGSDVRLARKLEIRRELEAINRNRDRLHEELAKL
Sequence of Ubiquitin carboxyl-terminal hydrolase 2 (Homo sapiens) (O75604 whole entry, looked up): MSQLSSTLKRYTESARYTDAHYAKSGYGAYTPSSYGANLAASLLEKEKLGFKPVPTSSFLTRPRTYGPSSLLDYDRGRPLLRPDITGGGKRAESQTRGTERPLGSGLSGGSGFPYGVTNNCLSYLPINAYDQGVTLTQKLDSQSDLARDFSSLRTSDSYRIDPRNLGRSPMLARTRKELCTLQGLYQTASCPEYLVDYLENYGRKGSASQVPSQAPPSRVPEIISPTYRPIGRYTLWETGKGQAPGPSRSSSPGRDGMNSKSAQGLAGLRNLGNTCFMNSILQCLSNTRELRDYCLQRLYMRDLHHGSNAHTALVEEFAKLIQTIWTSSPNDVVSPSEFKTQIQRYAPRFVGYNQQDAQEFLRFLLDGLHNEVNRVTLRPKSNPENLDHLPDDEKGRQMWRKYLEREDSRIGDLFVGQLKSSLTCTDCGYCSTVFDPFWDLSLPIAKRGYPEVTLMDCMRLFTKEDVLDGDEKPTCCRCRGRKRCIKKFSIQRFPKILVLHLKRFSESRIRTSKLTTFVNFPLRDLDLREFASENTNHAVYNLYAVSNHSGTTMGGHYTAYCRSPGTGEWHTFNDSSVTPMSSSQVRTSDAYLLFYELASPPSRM
Sequence of M-phase phosphoprotein 8 (Homo sapiens) (Q99549 whole entry, looked up): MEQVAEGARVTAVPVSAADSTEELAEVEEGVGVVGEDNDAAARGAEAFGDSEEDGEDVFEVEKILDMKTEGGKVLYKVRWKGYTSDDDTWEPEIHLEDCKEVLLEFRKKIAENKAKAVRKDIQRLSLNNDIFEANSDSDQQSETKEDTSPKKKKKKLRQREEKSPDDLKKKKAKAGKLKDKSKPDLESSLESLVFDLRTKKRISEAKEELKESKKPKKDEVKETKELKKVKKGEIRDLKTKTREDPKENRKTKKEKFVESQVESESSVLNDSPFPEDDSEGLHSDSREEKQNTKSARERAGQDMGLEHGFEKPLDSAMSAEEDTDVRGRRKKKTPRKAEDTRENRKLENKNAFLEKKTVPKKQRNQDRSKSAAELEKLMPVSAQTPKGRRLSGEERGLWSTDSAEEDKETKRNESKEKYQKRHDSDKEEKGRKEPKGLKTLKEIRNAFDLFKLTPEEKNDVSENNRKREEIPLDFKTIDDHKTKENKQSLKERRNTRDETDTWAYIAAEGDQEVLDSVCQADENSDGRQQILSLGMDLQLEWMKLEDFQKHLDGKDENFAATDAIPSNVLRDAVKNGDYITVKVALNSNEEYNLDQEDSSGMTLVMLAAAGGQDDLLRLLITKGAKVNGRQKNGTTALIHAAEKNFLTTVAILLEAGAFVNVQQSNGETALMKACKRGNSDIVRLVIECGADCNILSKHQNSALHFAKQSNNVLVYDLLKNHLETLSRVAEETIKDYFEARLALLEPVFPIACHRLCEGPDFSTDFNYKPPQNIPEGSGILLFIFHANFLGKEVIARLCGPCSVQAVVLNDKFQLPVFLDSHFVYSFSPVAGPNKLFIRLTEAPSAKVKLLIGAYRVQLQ
Sequence of Methanococcus maripaludis chaperonin (MmCpn) (Q6LX38 1-543): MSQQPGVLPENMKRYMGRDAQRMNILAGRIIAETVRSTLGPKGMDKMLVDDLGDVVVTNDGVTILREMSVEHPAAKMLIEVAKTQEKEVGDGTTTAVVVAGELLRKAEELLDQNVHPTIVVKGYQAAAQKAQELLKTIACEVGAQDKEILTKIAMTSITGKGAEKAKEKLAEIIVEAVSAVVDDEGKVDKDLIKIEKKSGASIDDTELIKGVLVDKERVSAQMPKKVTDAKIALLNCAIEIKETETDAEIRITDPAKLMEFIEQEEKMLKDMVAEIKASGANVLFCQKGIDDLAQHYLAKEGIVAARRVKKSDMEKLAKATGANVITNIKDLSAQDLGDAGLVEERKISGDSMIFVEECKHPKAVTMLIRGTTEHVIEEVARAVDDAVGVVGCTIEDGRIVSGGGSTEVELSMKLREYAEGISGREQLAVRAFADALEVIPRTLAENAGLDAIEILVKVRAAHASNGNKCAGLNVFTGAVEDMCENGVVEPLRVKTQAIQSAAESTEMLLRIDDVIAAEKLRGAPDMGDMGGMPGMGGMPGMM
Sequence of Flap endonuclease 1 (Homo sapiens) (P39748 whole entry, looked up): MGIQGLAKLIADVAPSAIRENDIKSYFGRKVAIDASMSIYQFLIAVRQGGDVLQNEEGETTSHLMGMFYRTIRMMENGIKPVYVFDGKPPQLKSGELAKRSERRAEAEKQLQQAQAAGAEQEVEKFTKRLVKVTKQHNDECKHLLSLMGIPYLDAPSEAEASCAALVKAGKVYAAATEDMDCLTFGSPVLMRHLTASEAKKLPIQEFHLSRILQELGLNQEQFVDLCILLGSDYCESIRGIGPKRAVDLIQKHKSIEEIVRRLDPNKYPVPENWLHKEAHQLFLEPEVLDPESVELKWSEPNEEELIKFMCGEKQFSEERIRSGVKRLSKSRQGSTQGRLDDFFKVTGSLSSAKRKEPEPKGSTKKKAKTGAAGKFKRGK
Sequence of Chromobox protein homolog 1 (Homo sapiens) (P83916 whole entry, looked up): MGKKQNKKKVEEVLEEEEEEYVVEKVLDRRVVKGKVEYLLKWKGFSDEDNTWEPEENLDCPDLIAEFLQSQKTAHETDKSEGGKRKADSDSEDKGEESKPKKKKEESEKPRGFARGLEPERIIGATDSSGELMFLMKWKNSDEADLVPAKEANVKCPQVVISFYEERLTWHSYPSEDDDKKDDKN
Sequence of Thioredoxin reductase 1, cytoplasmic (Rattus norvegicus) (O89049 whole entry, looked up): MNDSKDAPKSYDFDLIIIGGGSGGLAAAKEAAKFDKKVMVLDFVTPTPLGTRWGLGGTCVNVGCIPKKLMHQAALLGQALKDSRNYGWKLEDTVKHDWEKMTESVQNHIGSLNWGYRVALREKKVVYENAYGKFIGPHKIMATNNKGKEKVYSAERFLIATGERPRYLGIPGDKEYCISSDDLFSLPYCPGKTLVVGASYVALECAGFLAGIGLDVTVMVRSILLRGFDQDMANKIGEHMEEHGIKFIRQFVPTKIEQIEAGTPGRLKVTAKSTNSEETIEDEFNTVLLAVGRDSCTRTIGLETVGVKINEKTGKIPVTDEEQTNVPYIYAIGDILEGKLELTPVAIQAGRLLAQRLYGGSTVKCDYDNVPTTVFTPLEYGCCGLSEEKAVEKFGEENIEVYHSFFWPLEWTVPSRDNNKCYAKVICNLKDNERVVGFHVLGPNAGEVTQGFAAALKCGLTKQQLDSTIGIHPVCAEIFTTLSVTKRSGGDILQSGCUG
Sequence of Beta-2 adrenergic receptor (Homo sapiens) (P07550 whole entry, looked up): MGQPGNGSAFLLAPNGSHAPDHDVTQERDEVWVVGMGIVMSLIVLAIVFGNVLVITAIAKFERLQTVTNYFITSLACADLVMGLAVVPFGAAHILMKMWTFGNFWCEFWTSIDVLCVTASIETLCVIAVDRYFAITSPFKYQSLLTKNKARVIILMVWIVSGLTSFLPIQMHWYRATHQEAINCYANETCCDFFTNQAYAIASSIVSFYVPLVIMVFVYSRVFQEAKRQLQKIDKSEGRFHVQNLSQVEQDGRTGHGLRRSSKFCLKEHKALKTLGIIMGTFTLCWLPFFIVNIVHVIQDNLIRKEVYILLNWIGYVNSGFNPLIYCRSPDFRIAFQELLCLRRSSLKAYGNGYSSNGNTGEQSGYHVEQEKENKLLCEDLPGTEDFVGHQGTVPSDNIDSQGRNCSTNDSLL
Sequence of Tumor susceptibility gene 101 protein (Homo sapiens) (Q99816 whole entry, looked up, the tested form may be a part): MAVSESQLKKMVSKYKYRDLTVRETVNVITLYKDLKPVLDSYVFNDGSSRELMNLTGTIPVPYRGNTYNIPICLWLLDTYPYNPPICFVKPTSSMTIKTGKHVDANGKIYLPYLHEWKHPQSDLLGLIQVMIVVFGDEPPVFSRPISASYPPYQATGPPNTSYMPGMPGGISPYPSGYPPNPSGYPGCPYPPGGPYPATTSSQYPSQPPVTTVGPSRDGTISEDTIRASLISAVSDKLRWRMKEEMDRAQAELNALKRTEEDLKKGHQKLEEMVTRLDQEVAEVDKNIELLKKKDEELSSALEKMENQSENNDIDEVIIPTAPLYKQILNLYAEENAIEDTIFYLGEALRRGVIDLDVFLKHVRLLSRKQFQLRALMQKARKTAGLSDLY

For the compound `C[C@H](NC(=O)/C(C#N)=C/c1ccc(O)c(O)c1)c1ccccc1`, the Potency result in [1], in assay [2], in assay [3], in assay [4], in assay [5] and in [10] was “inactive” in each case. The compound was classed as inactive in [6], in assay [7], in assay [8], in assay [9] and in assay [12]. In addition, the Potency in [11] is 31.6 µM (active).
With `COc1ccc(NC(=O)c2ccc(-c3ccc(-c4noc(C)n4)cc3C)cc2)cc1N1CCN(C)CC1`, the Potency in assay [1] was 16.5 µM (active); in assay [3], 5.85 µM (active); in assay [13], 12.6 µM (active); in assay [14] it was 4.65 µM (active); in [15], 3.7 µM (active); in assay [17], 15.8 µM (active). The Potency entry in assay [4], in assay [5], in assay [16] and in [10] was “inactive” each time. Besides, the result in [6], in [8], in [9] and in assay [12] was inactive.
Regarding `O=S(=O)(c1cccc2c(Cl)cccc12)N1CCCNCC1`, the Potency result in assay [1], in [2], in [3], in [4], in assay [5] and in [18] was “inactive” throughout. Further, the Potency entry in assay [14], in [15], in assay [10], in assay [17] and in [11] was “inactive” throughout. The call in assay [6], in assay [7], in assay [9] and in assay [12] was inactive.
With `CCCCOC(=O)NS(=O)(=O)c1sc(CC(C)C)cc1-c1ccc(Cn2c(CC)nc3c(C)cc(C)nc32)cc1`, the Potency result in [1], in assay [4], in assay [5], in [18], in assay [14] and in assay [16] was “inactive” each time. For the same compound, the Potency entry in [10], in assay [17] and in [11] was “inactive” each time. Further, the compound was called inactive in [6] and in assay [12].
As to `O=C(O)c1cccnc1C(=O)O`, the Potency result in assay [1], in [3], in assay [13], in assay [4], in assay [5] and in assay [18] was “inactive” each time. For the same compound, the Potency entry in assay [14], in assay [15], in [16] and in assay [10] was “inactive” in each case. Moreover, the outcome in assay [6], in assay [7], in [8], in assay [9] and in [12] was inactive.
For the compound `Nc1nc2ccc(Cl)cc2c2nc(-c3ccco3)nn12`, the Potency entry in assay [1], in assay [4], in assay [5], in assay [18], in assay [14] and in assay [15] was “inactive” in each case. Besides, the compound was called inactive in [6], in assay [8], in assay [9] and in [12].
Consider `O=c1[nH]c2ccccc2c2ccccc12`, for which the Potency result in [1], in assay [3], in assay [13], in assay [4], in [5] and in assay [18] was “inactive” in each case. Besides, the Potency entry in assay [15], in assay [16], in assay [10] and in assay [11] was “inactive” throughout. The result in assay [6], in assay [8] and in assay [9] was inactive.

The values above are taken from PubChem BioAssay (NCATS).
